Only some compounds are listed: those with a hit (about 4.7% of all), similar ones and a draw of the others.
TRHR agonist: TRH receptor (human) agonism; TRHR cells, calcium flux fluo-8, FDSS agonist mode; activation, % at 2 µM; P34981; 360,000 tested, 0.18% active; also: 0% is about no effect
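Fluo-8-loaded TRHR cells; 10 s baseline, compound added, kinetic Ca2+ fluorescence read 1/s, agonist mode.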
D1 ag: human D1 receptor agonism | P21728 | HEK293 T-REx D1 cells, calcium flux, agonist mode | activation, % at 2 µM | 360,000 tested, 1% active | AID 504660; also: 0% is about no effect
Target sequence (P21728 whole entry, looked up): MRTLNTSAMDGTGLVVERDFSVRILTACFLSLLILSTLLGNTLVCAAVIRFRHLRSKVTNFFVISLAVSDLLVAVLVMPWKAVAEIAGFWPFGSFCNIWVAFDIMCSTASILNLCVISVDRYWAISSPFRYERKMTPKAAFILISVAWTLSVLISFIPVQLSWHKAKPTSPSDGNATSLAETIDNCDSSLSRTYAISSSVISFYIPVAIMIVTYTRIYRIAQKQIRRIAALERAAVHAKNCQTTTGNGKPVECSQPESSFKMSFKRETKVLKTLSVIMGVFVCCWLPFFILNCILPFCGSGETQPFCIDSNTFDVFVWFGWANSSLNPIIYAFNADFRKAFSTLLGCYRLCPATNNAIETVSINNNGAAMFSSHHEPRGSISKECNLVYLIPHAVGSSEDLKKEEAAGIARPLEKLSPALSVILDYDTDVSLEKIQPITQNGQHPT
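Tetracycline-induced HEK293 TREx D1 cells, force-coupled to calcium signalling, were dye-loaded with a no-wash calcium kit. Compound was pin-added after a 10 s baseline. Fluorescence was read kinetically at 1 cycle/s for 180 s, with calcium rises flagged as agonism.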
D1 potentiator: enhances dopamine response at the human D1 receptor; P21728; HEK293 TREx D1 cells, calcium flux, dopamine EC20 potentiation; potentiation, % at 10 µM; 360,000 tested, 0.036% active; AID 504651; in the data active = potentiation above about 30%; also: 0% is about no effect
TRHR PAM: allosterically enhances the human TRH receptor; enhancement, % at 2 µM; TRHR cells, fluo-8 calcium fluorescence, EC20 TRH enhancement; 360,000 tested, 0.66% active; P34981; in the data active = enhancement above about 30%; also: 0% is about no effect
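TRHR-expressing cells loaded with fluo-8 calcium dye were read kinetically (ex 480/em 530) during compound addition, then stimulated with an EC20 of TRH (10 nM final). Enhancement of the Gq-mediated intracellular calcium response was scored.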
D1 antagonist: antagonists of human D1 dopamine receptor. P21728. 360,000 tested, 3.2% active. HEK293 TREx D1 cells, calcium flux, dopamine EC80; hits give low values. activity change, negative = inhibition, % at 10 µM. AID 504652; in the data active = activity change below about -30%; also: % is scaled to controls: 0 for no effect and ±100 for the full control effect
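Inducible Hek293 Trex D1 cells (tetracycline, overnight, 30 C). Calcium dye 30–90 min RT. Antagonist mode: EC80 dopamine added after 180 s compound read.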
Numbers without * were called inactive; . = no result shown. Rule as the data show it, unless noted: active = activation above about 30%; inactive = the rest.

SMILES | TRHR agonist | D1 ag | D1 potentiator | TRHR PAM | D1 antagonist
Cc1nn(CC(=O)NCc2ccccc2F)c(C)c1[N+](=O)[O-] | 1 | 2 | -2 | 6 | -12
CSc1ccc(CCNC(=O)CCn2c(=O)c3cccn3c3cccnc32)cc1 | 0 | 0 | 1 | 14 | 0
Cc1cccc(NC(=O)CCCSc2nc3ccccc3[nH]2)c1 | 0 | 10 | -1 | 2 | -13
CCOC(=O)c1c(C)[nH]c(C)c1S(=O)(=O)N1CCCC(C(=O)NCc2ccc(C)cc2)C1 (configuration not stated) | -1 | 1 | -3 | -2 | -3
Cc1ccc(-c2nnc(SCC#N)n2N)cc1 | 0 | 0 | 10 | 0 | -33*
COc1cc(SC)ccc1C(=O)OCC(=O)NC(=O)NC(C)C | 0 | 1 | -7 | -27 | -66*
CC(NC(=O)CCSCCC(=O)NC(C)c1ccccc1)c1ccccc1 (configuration not stated) | -1 | 1 | -2 | -1 | -45*
O=S(=O)(N/N=C/c1ccc(OC2CSC2)cc1)c1ccccc1 | -2 | 47* | -5 | 2 | 11
Cc1n[nH]c(C)c1CN(C)C(=O)C1CCC(=O)N(CCc2cccc(F)c2)C1 (configuration not stated) | 1 | 4 | 1 | 3 | -33*
COC(=O)/C=C1/N/C(=N\c2nc(C)cc(C)n2)N(c2ccccc2)C1=O | 0 | 1 | 0 | -2 | -7
COc1ccc(Nc2cc(C(=O)NCCCN(C)C3CCCCC3)c3ccccc3n2)cc1 | 6 | 65* | 1 | 0 | -41*
CC(C)Cc1nc2sc3c(c2c(=O)n1N)CC(C)(C)OC3 | 1 | 6 | -4 | -2 | -6
COc1ccc2[nH]cc(C(=O)CN3CCN(C/C=C/c4ccccc4)CC3)c2c1 | 0 | 86* | -2 | 8 | -3
O=C(Nc1ccc(Cl)c(Cl)c1)c1cccc(S(=O)(=O)NCc2cccnc2)c1 | 0 | 9 | -4 | -5 | -31*
O=C(COC(=O)CCC(=O)c1ccccc1)NNC(=O)c1ccc(Cl)cc1 | 0 | 0 | 1 | -3 | 10
COc1ccc(CNC(=O)c2cc3c(=O)n(Cc4ccco4)ccc3nc2C)c(OC)c1 | -1 | 0 | -5 | -2 | -7
COc1ccc(S(=O)(=O)N2CCN(Cc3ccc4c(c3)OCO4)CC2)cc1C | 0 | 0 | -5 | 1 | -16
CC1=C(C(=O)Nc2ccccc2)C(c2cccs2)n2nc(SCc3ccccc3)nc2N1 (configuration not stated) | 1 | 1 | 1 | 1 | 0
CCOC(=O)N1CCN(CC(O)COc2ccc(-c3ccccc3)cc2)CC1 (configuration not stated) | 0 | 8 | -4 | 5 | -31*
COc1ccc(Oc2c(-c3ccc(O)cc3O)n[nH]c2C)cc1 | -1 | 3 | -5 | 2 | 0
O=[N+]([O-])/C=C1/CCCCCN1 | 1 | 1 | 0 | -1 | 13
COc1ccc(C(C(=O)Nc2ccc(C(C)C)cc2)N(C)C(=O)Cc2cccs2)cc1 (configuration not stated) | 0 | 25 | 5 | 4 | 0
COCCCNS(=O)(=O)c1ccc(SC)cc1 | 0 | 3 | -3 | -1 | -4
Cc1ccc(S(=O)(=O)N(C)Cc2ccc(C(=O)N/N=C3\CC(=O)CC(C)(C)C3)cc2)cc1 | 0 | -1 | -4 | -1 | -42*
CCn1c(SC(C)C)nnc1-c1c[nH]c2ccccc12 | 0 | 2 | . | 4 | -31*
SMILES | TRHR agonist | D1 ag | D1 potentiator | TRHR PAM | D1 antagonist
COc1ccc(C(=O)N/N=C/c2sc3ccccc3c2O)cc1 | 7 | 23 | -2 | -3 | 3
COc1ccccc1CN1C[C@@H]2C[C@@H](c3ccc4nsnc4c3)N3CCC[C@@]23C1=O | -1 | 0 | -4 | -3 | -72*
CN(C)c1ccc(C(=O)/C=C/c2cccnc2)cc1 | -1 | 3 | -12 | 4 | 2
Cc1ccc(CCN2C(=O)CCC2(C)C(=O)NCc2cccnc2)cc1 (configuration not stated) | 0 | 0 | -3 | -2 | -20
CN(CC1CCCN(CCc2ccccc2F)C1)C(=O)c1ccoc1 (configuration not stated) | 1 | 1 | 3 | 1 | 8
Nc1c(C(=O)O)nnn1Cc1ccccc1 | 1 | 0 | 0 | -2 | 5
N#CCC(=O)Nc1ccc(C(=O)OCC(=O)c2ccc3c(c2)NC(=O)CO3)cc1 | 1 | 3 | 5 | 0 | -15
Cc1ccc(S(=O)(=O)N/N=C/c2c[nH]c3ccccc23)cc1 | 0 | 9 | -8 | 4 | -49*
COc1ccc(OC)c(CNC(=O)CCc2c(C)nc3c(c2C)c(=O)n(C)c(=O)n3C)c1 | 0 | -1 | 4 | -1 | 0
CC1CN(C(=O)CCC(=O)NCc2cccc(Cl)c2)c2ccccc2S1 (configuration not stated) | 1 | 4 | -8 | -10 | -32*
COc1ccc(C(=O)Oc2cccnc2)cc1 | 0 | 1 | -5 | 4 | -32*
c1ccc(CC2CCN(c3ncnc4sccc34)CC2)cc1 | 1 | 38* | -8 | -9 | -29
CCN(CC)S(=O)(=O)c1ccc(S(=O)(=O)N(Cc2ccccn2)Cc2ccco2)cc1 | -1 | 31* | -12 | 1 | -56*
C=CCSc1ncc(-c2ccccc2)cn1 | 0 | 3 | -4 | 9 | -31*
COc1cc(NC(=O)CCN2CCN(Cc3ccccc3)CC2)cc(OC)c1 | 0 | 6 | 1 | 0 | 10
CCOc1ccc(CCNC(=O)c2cn(CC)c3ccc(S(=O)(=O)N4CCCCCC4)cc3c2=O)cc1OCC | 1 | 2 | 7 | -8 | 20
CCCn1c(N)c(N2CCCCC2)c(=O)n(CC(=O)Nc2ccccc2C)c1=O | -1 | 0 | -2 | -2 | 8
COc1ccc(OC)c(NC(=O)Cn2cc(C(=O)c3cccs3)c3ccccc32)c1 | 0 | 1 | 4 | 7 | -34*
CCOc1ccccc1-c1noc(CCCC(=O)Nc2cccc(C(F)(F)F)c2)n1 | -1 | 5 | -1 | 1 | 2
Cc1nnc(SCC(=O)c2c(N)n(Cc3ccccc3)c(=O)n(C)c2=O)n1C | 1 | 3 | -1 | 3 | 20
CCc1ccc(NC(=O)CN2C(=O)CC(C)S(=O)(=O)c3ccccc32)cc1 (configuration not stated) | 0 | 0 | -3 | 13 | -32*
CC(C)n1cc(CN2CCC(C(=O)Nc3ccc(Oc4ccccc4F)cc3)CC2)cn1 | 2 | 105* | -10 | 4 | -62*

High-throughput results (PubChem)
